Compounds without any hit were thinned out: in the full panel of roughly 83,000, 20% have a hit.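 Single-concentration screen, 48 h exposure, 96-well plates. Endpoint: percent growth. Below 10 = active.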 Unmarked numbers belong to inactive results. Calls of active or inactive are those of the source.
Experiments:
Experiment in all cases: NCI-60 one-dose screen, 48 h (100 = growth as untreated, 0 = no growth, -100 = all killed)
Conditions in all cases: 10 µM unless noted
SK-MEL-2 melanoma = tested on: SK-MEL-2 melanoma
EKVX NSCLC = tested on: EKVX NSCLC
SN12C renal = tested on: SN12C renal
UO-31 renal = tested on: UO-31 renal
TK-10 renal = tested on: TK-10 renal
ACHN renal = tested on: ACHN renal
CAKI-1 renal = tested on: CAKI-1 renal
A498 renal = tested on: A498 renal
CCRF-CEM leukemia = tested on: CCRF-CEM leukemia
MOLT-4 leukemia = tested on: MOLT-4 leukemia

| SMILES | growth (SK-MEL-2 melanoma) | growth (EKVX NSCLC) | growth (SN12C renal) | growth (UO-31 renal) | growth (TK-10 renal) | growth (ACHN renal) | growth (CAKI-1 renal) | growth (A498 renal) | growth (CCRF-CEM leukemia) | growth (MOLT-4 leukemia) |
| --- | --- | --- | --- | --- | --- | --- | --- | --- | --- | --- |
| CCCCCCCCCCCCNC(=O)[C@H]1CSC(c2ccc(OC)c(F)c2)N1 (some centres undefined) | -93.7% (active) | -87.4% (active) | -93% (active) | -99.9% (active) | -96.3% (active) | -100% (active) | -97.8% (active) | -96.3% (active) | -42.5% (active) | -66.9% (active) |
| CCCCCn1cnc2c(=S)nc[nH]c21 | 121% | 108% | 117% | 99.1% | 116% | 109% | 115% | 107% | 97.1% | 104% |
| C/C(=C(/c1ccc(O)cc1)c1ccc(Cl)cc1)c1ccccc1 | -85.1% (active) | -81% (active) | -90.5% (active) | -100% (active) | -63.7% (active) | -92.3% (active) | -54.2% (active) | -55.1% (active) | -61.2% (active) | -29.5% (active) |
| C/C=C/C(N)=O | 119% | 95.9% | 106% | 91.7% | 105% | 96.8% | 98% | 108% | 35.6% | 96.2% |
| N#Cc1c(N)nc(N)nc1Nc1ccc(Br)cc1 | 91.1% | 44.1% | 85.1% | 65.6% | 125% | 89% | 80.1% | 106% | 61.1% | 76.5% |
| Nc1c(C(=O)Nc2ccccc2)sc2nc3c(cc12)CN(CCc1ccccc1)CC3 | 105% | 88.3% | 89.4% | 80.3% | 113% | 95.3% | 86.9% | 91.3% | 104% | 104% |
| COc1ccc(-c2csc(NC(=O)CN3CCN(c4cc5c(cc4F)c(=O)c(C(=O)O)cn5C4CC4)CC3)n2)cc1 | -11.5% (active) | 26.2% | 4.18% (active) | 21% | 18% | 11.8% | 21.3% | -10.1% (active) | 22.2% | 24.2% |
| O=C1/C(=C/c2ccccc2)CN(CCC(=O)N2C/C(=C\c3ccccc3)C(=O)/C(=C/c3ccccc3)C2)C/C1=C\c1ccccc1 | 92.1% | 63.6% | 68.3% | 47.7% | 98.5% | 62.1% | 61.7% | 60.8% | 9.77% (active) | 29.5% |
| ClC1=C2NC=NC2n2c(nnc2-c2ccc(Cl)cc2)N1 (centres undefined) | 95.8% | 105% | 94.5% | 92% | 122% | 109% | 98.8% | 73.1% | 99.9% | 99.6% |
| CCC(=O)OCc1cccc(OC)c1 | 111% | 91.3% | 99% | 92.9% | 119% | 93% | 73.6% | 102% | 73.3% | 87.9% |
| O=C1Nc2c(ccc(Cl)c2Cl)/C1=C/c1cc(Br)c(O)c(Br)c1 | 73.2% | 47.3% | 80.2% | 60.4% | 96.7% | 70.8% | 46.8% | 48.9% | 69% | 63.8% |
| COc1ccc(-c2cc(C(=O)N=Nc3c(O)[nH]c4ccccc34)no2)cc1 | 97.9% | 97.4% | 94.9% | 81.5% | 118% | 107% | 86% | 84.6% | 101% | 106% |
| COc1ccc(/C=C/C(=O)c2c(O)c(C)c(O)c3c2OC2=CC(O)=C(C(C)=O)C(=O)[C@]23C)cc1 | -54.6% (active) | -2.89% (active) | -31.3% (active) | -22.5% (active) | -9.84% (active) | 0.0747% (active) | 6.28% (active) | -56.2% (active) | -29.9% (active) | -27.9% (active) |
| O=C(COc1cccc(/C=C2/Oc3ccccc3C2=O)c1)Nc1nccs1 | -32.2% (active) | 74.7% | 70.3% | -53.2% (active) | 83.7% | 112% | 37% | 93.9% |  | 28.4% |

From PubChem BioAssay (NCI)
